Compounds with a hit are over-represented: about 3.2% of the library has one in this group of screens.
MARV entry inh = qHTS for inhibitors of binding or entry into cells for Marburg Virus; Marburg virus pseudotyped entry inhibition, cell reporter; Potency, µM (top dose mostly 37.8 µM), usual class: inhibitors; 1.8% of 300,000 active; AID 540276, 2011; calls by dose curve; tested in HEK293 cells
FMDV antiviral = High Throughput Screening for Foot and Mouth Disease Virus Antivirals; AID 1159524, 2015; FMDV antiviral cell-based qHTS; Potency, µM (titrated, usually from 57.9 µM), actives largely listed as inhibitors; 1.2% of 410,000 active; calls by dose curve; tested in HEK293T cells; further: read-out not given here; nearly all actives have a fitted effect of over 45% in size
Lassa entry inh = qHTS for Inhibitors of binding or entry into cells for Lassa Virus. Potency, µM (series often up to 37.9 µM), hits mostly inhibitors. 1.2% of 300,000 active. Lassa virus pseudotype entry inhibition, cell reporter; calls by dose curve; tested in HEK293 cells; further: nearly all actives have a fitted effect of over 50% in size
Vaccinia mCherry = qHTS for Stage-Specific Inhibitors of Vaccinia Orthopoxvirus: mCherry Reporter Primary qHTS; Vaccinia virus mCherry reporter infection, fluorescence; 0.63% of 310,000 active; AID 720579, 2013; Potency, µM (series often up to 36.5 µM), most hits filed as inhibitors; calls by dose curve; tested in A549 cells; further: nearly all actives have a fitted effect of over 35% in size
VACV Venus inh = qHTS for Stage-Specific Inhibitors of Vaccinia Orthopoxvirus: Venus Reporter Primary qHTS; Potency, µM (doses to about 36.5 µM), most hits filed as inhibitors; 0.46% of 330,000 active; Vaccinia virus Venus reporter expression, fluorescence; AID 720580, 2013; calls by dose curve; tested in A549 cells; further: nearly all actives have a fitted effect of over 30% in size
Numbers stand for hits; ! = not confirmed by another sample.

Results for O=C(c1ccco1)N1CCN(c2nc(C3CC3)nc3c2nnn3Cc2ccccc2Cl)CC1 ?
MARV entry inh: inconclusive; FMDV antiviral: 35.5µM; Lassa entry inh: inconclusive; Vaccinia mCherry: inconclusive; VACV Venus inh: inconclusive

Results for O=C(NNC(=O)C1CC1)c1ccccc1[N+](=O)[O-] ?
MARV entry inh: inconclusive; FMDV antiviral: inactive; Lassa entry inh: inactive; Vaccinia mCherry: inactive; VACV Venus inh: inactive

Results for O=S(=O)(Nc1cccc2ncccc12)c1cccs1 ?
MARV entry inh: inconclusive; FMDV antiviral: 20µM; Lassa entry inh: inconclusive; Vaccinia mCherry: 13µM; VACV Venus inh: inconclusive

How did COc1ccc(-c2ccc(C(=O)N(C)Cc3csc(C)n3)c(N3CCC(N4CCc5ccccc5C4)CC3)n2)cc1 do in these assays?
FMDV antiviral: inactive; Vaccinia mCherry: inactive; VACV Venus inh: inactive

Results for CC[C@@H]1CN2CCc3cc(OC)c(OC)cc3[C@H]2C[C@@H]1C[C@H]1NCCc2cc(OC)c(OC)cc21 ?
MARV entry inh: 0.326µM

How did Cc1csc(=O)n1CCC(=O)OCC(=O)c1c(N)n(CC(C)C)c(=O)n(C)c1=O do in these assays?
MARV entry inh: inconclusive; FMDV antiviral: inconclusive; Lassa entry inh: inactive; Vaccinia mCherry: inactive; VACV Venus inh: inactive

How did O=C(/C(=C/O)N=Nc1ccc(Cl)cc1)c1ccncc1 do in these assays?
MARV entry inh: inconclusive; FMDV antiviral: 31.6µM; Lassa entry inh: inconclusive; VACV Venus inh: inconclusive

How did COc1ccc(N2CCC(CNC(=O)Nc3ccc(C)c(C)c3)C2)cc1 (stereo not given) do in these assays?
MARV entry inh: inactive; FMDV antiviral: inactive; Lassa entry inh: inactive; Vaccinia mCherry: inactive; VACV Venus inh: inactive

What do the screens show for `CCc1nc(SCc2ccc(Br)cc2)n[nH]1`?
MARV entry inh: inconclusive; FMDV antiviral: inactive; Lassa entry inh: inactive; Vaccinia mCherry: inactive; VACV Venus inh: inactive

How did CCc1cc2c(=O)oc(-c3ccc(Br)cc3)nc2s1 do in these assays?
FMDV antiviral: inactive

Results for Cc1ccc2nc(-c3ccccn3)c(N)n2c1 ?
FMDV antiviral: 14µM; Vaccinia mCherry: inactive; VACV Venus inh: inactive

What do the screens show for `CCN1CCN(Cc2ccc(NC(=O)c3ccc(C)c(NC(=O)c4ccc5n[nH]nc5c4)c3)cc2C(F)(F)F)CC1`?
FMDV antiviral: inactive; Vaccinia mCherry: inactive; VACV Venus inh: inactive

How did COc1cccc(N(C(=O)CCl)C(C(=O)NCCc2ccccc2)c2cccs2)c1 (stereo not given) do in these assays?
MARV entry inh: inconclusive; FMDV antiviral: 16µM; Lassa entry inh: inconclusive; Vaccinia mCherry: inconclusive; VACV Venus inh: inconclusive

What do the screens show for `COc1cccc(C(=O)Nc2cccc(-c3nnc(-c4ccco4)o3)c2)c1`?
MARV entry inh: inconclusive; FMDV antiviral: 14µM; Lassa entry inh: inconclusive; Vaccinia mCherry: inconclusive; VACV Venus inh: inconclusive

What do the screens show for `CCOC(=O)C1=C(C)N=C2SC=C(C)N2C1c1ccc(OC)cc1` (stereo not given)?
MARV entry inh: 5.01µM; FMDV antiviral: inactive; Lassa entry inh: inconclusive; Vaccinia mCherry: inactive; VACV Venus inh: inactive

Results for C=CCN(CC=C)CCOc1cccc2ccccc12 ?
MARV entry inh: inconclusive; FMDV antiviral: inactive; Lassa entry inh: inactive; Vaccinia mCherry: inactive; VACV Venus inh: inactive

Results for COc1ccc(N2CCC(CNC(=O)Nc3ccc(OC)cc3OC)C2)cc1 (stereo not given) ?
MARV entry inh: inactive; FMDV antiviral: inactive; Lassa entry inh: inactive; Vaccinia mCherry: inactive; VACV Venus inh: 10µM

Results for Cc1csc(SCc2nnc(-c3ccccc3Br)o2)n1 ?
MARV entry inh: inactive; Lassa entry inh: inactive; Vaccinia mCherry: inactive; VACV Venus inh: inactive

Results for CN(CC1CCOCC1)C(=O)CC1C(=O)NCCN1CC1CCCCC1 (stereo not given) ?
MARV entry inh: inactive; FMDV antiviral: inactive; Lassa entry inh: inactive; Vaccinia mCherry: inactive; VACV Venus inh: inactive

Results for O=C(Nc1ccc(-c2nc3ccccc3s2)cc1)C1=COCCO1 ?
MARV entry inh: 0.79µM; FMDV antiviral: 10µM; Lassa entry inh: 2µM; Vaccinia mCherry: inactive; VACV Venus inh: inactive

What do the screens show for `COc1nc(C)ccc1-c1noc(-c2ccccn2)n1`?
MARV entry inh: inconclusive; FMDV antiviral: inactive; Lassa entry inh: 8.2µM

Source: PubChem
